For 14 molecules, growth results are on record in PubChem BioAssay (NCI).

About 83,000 compounds went through this panel and 20% of them were active in at least one assay; those are over-represented in the sample as a whole.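 Plates (96-well) were seeded with cells, treated with compound at one concentration, and incubated for 48 hours before percent growth was determined.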 A number with no mark means an inactive call. The source made the active and inactive calls. The calls were made as follows: active = growth percent below 10; inactive = the rest.

Among the test systems are EKVX NSCLC; SN12C renal; UO-31 renal; TK-10 renal; ACHN renal; CAKI-1 renal; A498 renal; CCRF-CEM leukemia; MOLT-4 leukemia; SR leukemia.
Common to all, as to experiment: NCI-60 one-dose screen, 48 h (100 = growth as untreated, 0 = no growth, -100 = all killed)
Settings in all cases: 10 µM unless noted

Regarding `COc1cc(/C=C2\CN(C)C/C(=C\c3cc(CN4CCOCC4)c(O)c(OC)c3)C2=O)cc(CN2CCOCC2)c1O`, the growth in the test with EKVX NSCLC is 80.6%; with SN12C renal, 35%; in the test with UO-31 renal it was 76.6%; in the test with TK-10 renal, 91.9%; in the test with ACHN renal it was 47.5%; in the test on CAKI-1 renal it was 82.7%. Also, the growth in the test with A498 renal was 81.8%; with CCRF-CEM leukemia, 32.1%; with MOLT-4 leukemia, 30%; in the test on SR leukemia, 32.6%.

As to `COc1cc(/C=C2\CCC/C(=C\c3cc(CN4CCCCC4)c(O)c(OC)c3)C2=O)cc(CN2CCCCC2)c1O`, the growth was 87.3% in the test with EKVX NSCLC; 72.5% with SN12C renal; 58.3% with UO-31 renal; 115% in the test on TK-10 renal; 83.8% with ACHN renal; 106% in the test on CAKI-1 renal. Also, the growth with A498 renal is 90.9%; in the test with CCRF-CEM leukemia, 45.7%; in the test on MOLT-4 leukemia it was 49.8%; in the test on SR leukemia, 6.77% (active).

On to `CCOC(=O)c1c2c(c(C)n1Cc1ccc(OC)cc1)-c1oncc1CC2`, for which the growth in the test with EKVX NSCLC was 94.3%; with SN12C renal, 175%; in the test with UO-31 renal, 65.3%; in the test with TK-10 renal, 102%; in the test on ACHN renal, 91.3%; with CAKI-1 renal, 70.6%. The growth was 91.9% in the test with A498 renal, 93.3% with CCRF-CEM leukemia, 85.3% in the test on MOLT-4 leukemia and 85.4% with SR leukemia.

For the molecule `COc1cccc(C2=NN3C(C2)c2ccccc2OC3c2ccc(/C=C3\SC(=O)NC3=O)cc2)c1` (stereo not given), the growth in the test on EKVX NSCLC is 85.4%; with SN12C renal, 101%; in the test on UO-31 renal it was 73.2%; in the test with TK-10 renal, 102%; in the test with ACHN renal, 98.7%; in the test on CAKI-1 renal, 96.4%. Further, the growth with A498 renal was 88.6%; with CCRF-CEM leukemia it was 97.1%; in the test with MOLT-4 leukemia, 96.9%; with SR leukemia, 120%.

For `O=C(CN1C(=O)/C(=C\c2ccc(Cl)cc2)SC1=S)Nc1ncc(Cc2ccc(Cl)cc2)s1`, the growth was 96.5% in the test with EKVX NSCLC; 104% in the test on SN12C renal; 80.8% in the test on UO-31 renal; 111% with TK-10 renal; 103% in the test with ACHN renal; 88.1% in the test on CAKI-1 renal. The growth in the test with A498 renal was 115%; with CCRF-CEM leukemia it was 106%; with MOLT-4 leukemia, 106%; in the test with SR leukemia it was 116%.

Regarding `COc1ccc(/C=C/C(=O)c2ccc(Nc3nc(NCCO)nc(Nc4ccc(Cl)cc4)n3)cc2)cc1`, the growth is 66.6% in the test on EKVX NSCLC; 86.6% in the test on SN12C renal; 70.8% with UO-31 renal; 96.2% with TK-10 renal; 67.7% in the test with ACHN renal; 81.4% in the test on CAKI-1 renal. Also, the growth in the test with A498 renal was 69.2%; in the test on CCRF-CEM leukemia it was 48.8%; with MOLT-4 leukemia, 46.3%; in the test on SR leukemia, 38.4%.

`COc1cc(/C=C2\CN(S(=O)(=O)c3ccccc3)C/C(=C\c3cc(CN4CCCC4)c(O)c(OC)c3)C2=O)cc(CN2CCCC2)c1O`: the growth is 24.7% in the test on EKVX NSCLC; -25.8% (active) with SN12C renal; 34.7% in the test with UO-31 renal; 26.8% with TK-10 renal; 12.1% with ACHN renal; 75.3% with CAKI-1 renal. For the same molecule, the growth with A498 renal was 8.57% (active); in the test with CCRF-CEM leukemia, 7.45% (active); with MOLT-4 leukemia it was 1.22% (active); in the test with SR leukemia it was 17.5%.

For the molecule `O=C(CN1C=NC2C(N3CCOCC3)=NC=NC21)c1cccc2ccccc12` (stereo not given), the growth is 86.5% with EKVX NSCLC; 95.5% with SN12C renal; 71.6% in the test on UO-31 renal; 130% with TK-10 renal; 97.8% in the test on ACHN renal; 73.1% with CAKI-1 renal. The growth was 104% in the test on CCRF-CEM leukemia, 93.3% with MOLT-4 leukemia and 85.1% in the test with SR leukemia.

For the molecule `Cc1ccc2nc(NC(=O)CSC(=S)N3CCN(c4ccccc4)CC3)sc2c1`, the growth in the test with EKVX NSCLC was 109%; in the test with SN12C renal, 99%; in the test on UO-31 renal, 88.2%; with TK-10 renal it was 108%; in the test on ACHN renal, 100%; with A498 renal it was 108%. Besides, in the test with MOLT-4 leukemia, the growth was 111%.

`CCCSC1=NC2C(N(CC)C(=O)N2CC)N1/N=C/C=C/c1ccccc1[N+](=O)[O-]` (stereo not given): the growth in the test with EKVX NSCLC is 53.6%; with SN12C renal, 40.6%; in the test on UO-31 renal it was 44%; in the test on TK-10 renal, 85.1%; in the test with ACHN renal, 41.5%; in the test with CAKI-1 renal, 44.1%. Moreover, the growth was 16% in the test with CCRF-CEM leukemia, 18.6% in the test on MOLT-4 leukemia and 9.32% (active) with SR leukemia.

Consider `COc1cc(CNC(=O)Cc2ccccc2)ccc1OCc1cn(-c2ccc(F)cc2)nn1`, for which the growth in the test with EKVX NSCLC was 94.2%; with SN12C renal, 93.1%; with UO-31 renal, 80.7%; in the test with TK-10 renal it was 112%; with ACHN renal it was 94.9%; in the test with CAKI-1 renal, 91.2%. For the same molecule, the growth with CCRF-CEM leukemia was 100%; with MOLT-4 leukemia it was 114%; with SR leukemia it was 106%.

For `O=c1oc2ccc(Br)cc2c(=O)n1-c1ccc(Br)cc1F`, the growth in the test on EKVX NSCLC was 3.25% (active); in the test with SN12C renal, -1.73% (active); with UO-31 renal, -19.5% (active); in the test on TK-10 renal, 18.9%; in the test with ACHN renal, -6.06% (active); with CAKI-1 renal it was -10.6% (active). Further, the growth in the test with CCRF-CEM leukemia is 9% (active); with MOLT-4 leukemia, -16.6% (active); in the test on SR leukemia, 3.7% (active).

Regarding `NCCNc1nc2ccc(F)cc2c2c(=O)c3cc(F)ccc3sc12`, the growth with EKVX NSCLC was 75.9%; with SN12C renal, 46.3%; with UO-31 renal, 35.6%; with TK-10 renal, 59.1%; in the test on CAKI-1 renal it was 22.5%; in the test on A498 renal it was 41.2%. Further, the growth with CCRF-CEM leukemia is 20.7%; in the test with MOLT-4 leukemia, 5.51% (active).

In the case of `CCOC(=O)C1=C(C)c2ccc(OC)c(OC)c2C1`, the growth is 98.8% in the test on EKVX NSCLC; 108% with SN12C renal; 95.5% with UO-31 renal; 87.2% in the test on TK-10 renal; 100% in the test with CAKI-1 renal; 96.3% with A498 renal. Moreover, the growth in the test with CCRF-CEM leukemia was 93%; in the test with MOLT-4 leukemia, 87.7%; with SR leukemia, 73.4%.
